Experimental data from PubChem BioAssay AID488907 (Broad Institute, 2010).
Entries with a potency or affinity are not part of this list. Results filed as inconclusive are left out. Values without a mark were called inactive.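 Rule for the calls: active = fluorescence drops from fewer live microbes, with half-maximal dose at most ten times the top valid tested dose; inconclusive = flat curve with 30 to 70% inhibition, or poor fit; inactive = the rest, including signal rises.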

Test: reversal of fluconazole resistance in C. albicans, dose response, CaCi-2 strain, Alamar Blue, dry powder, set 3 (AID 488907)
Conditions: C. albicans CaCi-2 (fluconazole-resistant clinical isolate) + fluconazole, 48 h; series mostly up to 6 µM; activity change, negative = inhibition: at the top concentration

**Q.** For `O=C(c1ccc(Cl)cc1)N1CCN(c2cnccn2)CC1`, which “activity change, negative = inhibition” value is on record?
**A.** The value was -15.4%.

**Q.** With `O=C(c1ccc(Cl)cc1)N1CCN(c2cccc(C(F)(F)F)n2)CC1` as the compound, how does the “activity change, negative = inhibition” value read?
**A.** The value was 83.2%.

**Q.** Which “activity change, negative = inhibition” value does the source give for `Cc1cccc(N2CCN(C(=O)c3ccc(Cl)cc3)CC2)n1` here?
**A.** Its value is -6.9%.
